This is a sample that favours compounds with a hit; in the whole collection about 2.4% have one here.
SENP8 block-1 = blocks human SENP8 cleavage of Nedd8 substrate; recombinant SENP8, Nedd8 substrate fluorescence; inhibition, % at 20 µM; actives 0.64% (n = 360,000); in the data active means inhibition mostly above about 40%, no sharp cut-off; inactive means mostly below about 27%
SENP8 block-2 = inhibitors of human SENP8 protease; Q96LD8; purified SENP8, Z-RLRGG-aminoluciferin cleavage, luminescence; inhibition, % at 10 µM; actives 1.2% (n = 330,000); AID 2540; in the data active means inhibition above about 50%
SENP7 inh = blocks the human protease SENP7 | Q9BQF6 | recombinant SENP7, Z-RLRGG-aminoluciferin luminescence, 40 min | inhibition, % at 5 µM | actives 1.5% (n = 330,000);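 active means inhibition above about 50% at the single test dose, limit read from the data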
Target sequence (Q9BQF6 706-1050 limits assumed): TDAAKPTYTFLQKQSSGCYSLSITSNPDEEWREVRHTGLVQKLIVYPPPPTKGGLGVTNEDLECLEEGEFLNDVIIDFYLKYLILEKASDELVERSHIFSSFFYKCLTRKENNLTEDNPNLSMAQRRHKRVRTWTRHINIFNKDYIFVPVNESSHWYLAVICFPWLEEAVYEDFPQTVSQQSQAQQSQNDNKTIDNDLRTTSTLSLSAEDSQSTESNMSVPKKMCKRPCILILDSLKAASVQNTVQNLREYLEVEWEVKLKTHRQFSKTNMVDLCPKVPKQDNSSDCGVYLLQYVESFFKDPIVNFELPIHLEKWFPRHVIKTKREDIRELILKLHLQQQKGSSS
SENP6 inh = inhibitors of human SENP6 protease; Recombinant SENP6 catalytic domain, aminoluciferin luminescence; inhibition, % at 10 µM; actives 1.8% (n = 330,000);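 active means inhibition above about 50% at the single tested dose, limit read from the data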
Platelet DG rel = modulates dense granule release in human platelets | human platelet-rich plasma, SFLLRN dense granule ATP release, luminescence | inhibition, %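 (compounds screened at 7.5 µM in platelet-rich plasma)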 | actives 0.22% (n = 300,000) | AID 1663;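 active means mean replicate score, as percent of positive control, at or above 50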
SENP8 confirm = confirmation of human SENP8 protease inhibitors. shares compounds with SENP7 inh. Recombinant SENP8, Z-RLRGG-aminoluciferin luminescence, 60 min. inhibition, % at 12.5 µM. actives 40% (n = 6,200). AID 488912;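 active means mean inhibition across replicates above about 50%, limit read from the data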
SENP6 conf = confirmation of human SENP6 protease inhibitors. inhibition, % at 12.5 µM. recombinant SENP6, Z-RLRGG-aminoluciferin luminescence. actives 58% (n = 6,200). shares compounds with SENP7 inh
SENP7 confirm = confirmation of human SENP7 protease inhibitors; shares compounds with SENP7 inh; recombinant SENP7, Z-RLRGG-aminoluciferin luminescence, 40 min; inhibition, % at 12.5 µM; actives 69% (n = 6,200); AID 488917
Casp3 SENP sel = caspase-3 inhibition (SENP selectivity assay) | AID 488918 | inhibition, % at 12.5 µM | shares compounds with SENP7 inh | actives 60% (n = 6,200) | purified caspase-3, Z-DEVD-aminoluciferin luminescence, 60 min;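 active means mean inhibition above about 50%, limit read from the data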
Target sequence (P42574 28-227 limits assumed): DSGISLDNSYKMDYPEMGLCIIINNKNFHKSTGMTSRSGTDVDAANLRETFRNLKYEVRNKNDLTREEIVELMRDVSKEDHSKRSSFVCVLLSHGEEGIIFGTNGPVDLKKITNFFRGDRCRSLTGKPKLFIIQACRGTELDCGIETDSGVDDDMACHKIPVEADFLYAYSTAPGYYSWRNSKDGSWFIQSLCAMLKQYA
Luc interf = counter-screen for SENP inhibitors: luminescence interference. shares compounds with SENP7 inh. Pre-incubated SENP8/Z-RLRGG-aminoluciferin, luciferase luminescence interference. inhibition, % at 12.5 µM. actives 39% (n = 6,200);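 active means mean inhibition above about 50% when retested at one dose, limit read from the data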
Of the large screens only hits and unclear results are named; the others gave an inactive call (follow-up assays come after a bar, where shown).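 How the source made its calls, unless noted: active means mean inhibition above about 50% in the one-dose retest (limit read from the data); inactive means the rest.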

CCc1ccc2oc(-c3cccc(NC(=O)c4cccnc4)c3)nc2c1	SENP6 inh 61 | SENP8 confirm inactive | SENP6 conf inactive | SENP7 confirm inactive | Casp3 SENP sel inactive | Luc interf inactive
c1nc(C2CCCCC2)cc2cc3c(cc12)OCO3	none (no result: Platelet DG rel)
O=C(/C=C/c1ccccc1O)c1ccco1	none
CCCCCN(C(=O)CCC(=O)OCC(=O)N1CCCC(C)C1)c1c(N)n(CCCC)c(=O)[nH]c1=O (centres undefined)	none
Cc1cc(-c2cccs2)n[nH]1	none
CCCCNc1nc(N)nc(-c2cc(Cl)ccc2O)n1	SENP7 inh 54, SENP6 inh 70 | SENP8 confirm inactive | SENP6 conf 56 | SENP7 confirm 86 | Casp3 SENP sel inactive | Luc interf inactive
COc1cc(SC)ccc1C(=O)Nc1ncc(C)s1	SENP8 block-2 88.6, SENP7 inh 93.5, SENP6 inh 95.7 | SENP8 confirm 90.0 | SENP6 conf 90.8 | SENP7 confirm 100.0 | Casp3 SENP sel 89.1 | Luc interf inactive
c1coc(-c2nc3ccccc3s2)c1	none (no result: SENP8 block-2, SENP7 inh, SENP6 inh, Platelet DG rel)
Cc1ccccc1/C(N)=N/OC(=O)c1ccc(F)cc1	SENP8 block-2 61, SENP7 inh 81, SENP6 inh 74 | SENP8 confirm 70 | SENP6 conf 72 | SENP7 confirm 93 | Casp3 SENP sel 90 | Luc interf 75
CCCCC(=O)OCC(=O)c1ccc(OCC)cc1	SENP7 inh 51, SENP6 inh 55 | SENP8 confirm inactive | SENP6 conf inactive | SENP7 confirm 80 | Casp3 SENP sel 64 | Luc interf inactive
Cn1c2ccccc2c(=O)c2cc(C#Cc3ccccn3)ccc21	SENP8 block-2 83, SENP7 inh 82, SENP6 inh 88 | SENP8 confirm inactive | SENP6 conf inactive | SENP7 confirm inactive | Casp3 SENP sel inactive | Luc interf inactive
CC(C)(CNC(=O)CCNC(=O)c1ccc(Br)cc1)N1CCOCC1	none
COc1ccc(Nc2ccc3c(c2)=NC2(CCCCC2)[N+]=3[O-])cc1	SENP8 block-1 81, SENP6 inh 82 | SENP8 confirm inactive | SENP6 conf 64 | SENP7 confirm inactive | Casp3 SENP sel inactive | Luc interf inactive
Nc1nn(-c2ccccc2)c2ccc([N+](=O)[O-])cc12	SENP8 block-2 54.2, SENP7 inh 74.8, SENP6 inh 72.3 | SENP8 confirm 74.6 | SENP6 conf 71.6 | SENP7 confirm 91.3 | Casp3 SENP sel 84.7 | Luc interf 73.0
CC1=NN(c2cccc(F)c2)C(=O)/C1=C/c1ccc(N(C)C)cc1	none (no result: Platelet DG rel)
CC(C)CN(C(=O)CSc1nnc(-c2cccs2)n1N)c1c(N)n(Cc2ccccc2)c(=O)[nH]c1=O	none
Cc1ccc(C(=O)N2CCc3ccccc32)o1	SENP8 block-2 87.6, SENP7 inh 91.1, SENP6 inh 90.7 | SENP8 confirm 90.7 | SENP6 conf 90.8 | SENP7 confirm 98.4 | Casp3 SENP sel 94.7 | Luc interf 89.3
COc1cc2c(cc1OC)CN(C(=O)Cc1c(F)cccc1Cl)CC2	none
O=C(Nc1ccc(NC(=O)c2ccco2)nc1)c1ccco1	none
CN(C)c1ccc(CNc2nc3ccccc3n2C)cc1	none (no result: SENP8 block-2, SENP7 inh, SENP6 inh, Platelet DG rel)
O=C1CCC(=O)N1c1ccc(-c2nc3sc4c(c3c(=O)o2)CCC4)cc1	none
COc1ccc(S(=O)(=O)N2CCN(CC(=O)NC3CC3)CC2)cc1	none
COc1ccc(/C(N)=N/OC(=O)c2ccc(Br)o2)cc1	none
COc1ccc(Cc2nnc(NC(=O)c3ccccc3Cl)s2)cc1OC	none
Cc1ccc(O)c(NC(=O)c2cc(-c3ccccc3Cl)on2)c1	SENP7 inh 63 | SENP8 confirm inactive | SENP6 conf inactive | SENP7 confirm inactive | Casp3 SENP sel inactive | Luc interf inactive
Cc1ccc2c(c1)-c1nc3ccccc3cc1C2=NC1CCCCC1	none (no result: SENP8 block-2, SENP7 inh, SENP6 inh, Platelet DG rel)
O=c1oc(/C=C/c2ccccc2)nc2sc3c(c12)CCC3	SENP6 inh 65 | SENP8 confirm inactive | SENP6 conf inactive | SENP7 confirm inactive | Casp3 SENP sel inactive | Luc interf inactive
O=C(Nc1cccc(Cl)c1)c1ccc(OC(=S)N2CCOCC2)cc1	SENP7 inh 78.5 | SENP8 confirm inactive | SENP6 conf inactive | SENP7 confirm 77.6 | Casp3 SENP sel inactive | Luc interf inactive
O=[N+]([O-])c1ccc(CN2CC(N3CCC(Cc4ccccc4)CC3)CS2(=O)=O)cc1 (centres undefined)	none (no result: SENP8 block-2, SENP7 inh, SENP6 inh, Platelet DG rel)
Cc1c(C(=O)/C=C/c2cccs2)oc2ccc(F)cc12	SENP6 inh 52 | SENP8 confirm inactive | SENP6 conf inactive | SENP7 confirm inactive | Casp3 SENP sel inactive | Luc interf inactive
COc1cc(SC)ccc1C(=O)Nc1ccc(Br)cn1	SENP8 block-2 82.3, SENP7 inh 90.4, SENP6 inh 90.2 | SENP8 confirm 53.2 | SENP6 conf 75.7 | SENP7 confirm 80.4 | Casp3 SENP sel 77.4 | Luc interf 50.4
Cc1c(C)c2c(c(C)c1O)CCC(C)(C(=O)O)O2 (centres undefined)	none (no result: Platelet DG rel)
O=C(Nc1ccc2c(c1)OCO2)c1cc(Cl)ccn1	SENP8 block-2 77.0, SENP7 inh 80.9, SENP6 inh 84.5 (no result: Platelet DG rel) | SENP8 confirm 80.7 | SENP6 conf 80.1 | SENP7 confirm 96.4 | Casp3 SENP sel 88.4 | Luc interf inactive
Fc1ccc2nc3[nH]c4ccccc4c3nc2c1	SENP7 inh 74, SENP6 inh 74 | SENP8 confirm inactive | SENP6 conf 53 | SENP7 confirm 53 | Casp3 SENP sel 61 | Luc interf inactive
Cc1cc([N+](=O)[O-])ccc1NC(=O)CCC(=O)N1CCCCCC1	none
Cn1c2ccccc2c(=O)c2ccc(C#CC3(N)CCCCC3)cc21	none
Cc1ccc(C(=O)Nc2sc3c(c2C(=O)O)CCCCC3)o1	SENP8 block-2 97, SENP7 inh 91 | SENP8 confirm 98 | SENP6 conf 100 | SENP7 confirm 103 | Casp3 SENP sel 98 | Luc interf 97
O=C(OCc1nc2ccccc2s1)c1cnccn1	none
CCN(C(C)=O)c1cnc(C=NNC(N)=S)c2ccccc12	none (no result: SENP8 block-2, SENP7 inh, SENP6 inh, Platelet DG rel)

Screening results from PubChem.
